# Assay results reported in PubChem BioAssay (EPA / NIEHS).
# Results filed as inconclusive are left out. Activity calls are given as the source filed them. How the source made its calls: active means hit-call score of the fitted dose curve at least 0.9, where 1 is the maximum; inconclusive means response in the unintended direction; inactive means score below 0.9.
# Key:
# [1] = biological target: human Matrix Metalloproteinase-2 (MMP2), MMP2 (gene 4313) (UniProt P08253); assay: NVS_ENZ_hMMP2: NovaScreen (NVS) Enzymatic Assay for human Matrix Metalloproteinase-2 (MMP2) (AID 2283184)
# Chain of human Matrix Metalloproteinase-2 (MMP2), MMP2 (gene 4313) (P08253 whole entry, looked up): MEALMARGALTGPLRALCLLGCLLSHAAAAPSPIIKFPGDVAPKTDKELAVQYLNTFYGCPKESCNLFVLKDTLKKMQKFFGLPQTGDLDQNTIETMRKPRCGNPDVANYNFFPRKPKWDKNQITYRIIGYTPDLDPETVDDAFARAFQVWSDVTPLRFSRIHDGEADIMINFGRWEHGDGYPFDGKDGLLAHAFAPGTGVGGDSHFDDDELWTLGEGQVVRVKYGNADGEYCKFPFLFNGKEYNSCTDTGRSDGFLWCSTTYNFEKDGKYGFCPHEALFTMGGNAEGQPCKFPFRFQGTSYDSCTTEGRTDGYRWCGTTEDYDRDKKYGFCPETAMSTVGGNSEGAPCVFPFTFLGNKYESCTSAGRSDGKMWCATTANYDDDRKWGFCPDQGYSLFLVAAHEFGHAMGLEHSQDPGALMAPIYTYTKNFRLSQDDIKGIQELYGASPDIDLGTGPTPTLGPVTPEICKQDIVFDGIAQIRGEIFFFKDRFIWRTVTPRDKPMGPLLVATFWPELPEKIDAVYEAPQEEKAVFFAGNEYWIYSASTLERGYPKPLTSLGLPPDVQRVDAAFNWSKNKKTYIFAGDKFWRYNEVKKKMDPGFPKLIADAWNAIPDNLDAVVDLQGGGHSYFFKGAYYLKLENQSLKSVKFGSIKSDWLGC
# Procedure, shortened: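 Cell-free recombinant MMP2 activity with a fluorescent substrate, read 1 h after dosing. Primary screen in duplicate at 25 uM; actives then run in concentration series; loss of signal fitted versus DMSO.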
# [2] = biological target: human NIMA (Never In Mitosis Gene A)-Related Kinase 2 (NEK2), NEK2 (gene 4751) (UniProt P51955); assay: NVS_ENZ_hNEK2: NovaScreen (NVS) Enzymatic Assay for human NIMA (Never In Mitosis Gene A)-Related Kinase 2 (NEK2) (AID 2283188)
# Procedure, shortened: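 Cell-free NEK2 enzyme activity after 1 h exposure, read by fluorescence with electrophoretic mobility shift separating substrate and product. Primary screen in duplicate at 25 uM; actives then run as concentration series. Loss of signal versus DMSO scored.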
# [3] = biological target: human Matrix Metalloproteinase-9 (MMP9), MMP9 (gene 4318) (UniProt P14780); assay: NVS_ENZ_hMMP9: NovaScreen (NVS) Enzymatic Assay for human Matrix Metalloproteinase-9 (MMP9) (AID 2283190);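 further: cell-free recombinant MMP9 protease activity read by fluorescent substrate signal; active means inhibition seen as loss of fluorescence signal versus DMSO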
# Chain of human Matrix Metalloproteinase-9 (MMP9), MMP9 (gene 4318) (P14780 whole entry, looked up): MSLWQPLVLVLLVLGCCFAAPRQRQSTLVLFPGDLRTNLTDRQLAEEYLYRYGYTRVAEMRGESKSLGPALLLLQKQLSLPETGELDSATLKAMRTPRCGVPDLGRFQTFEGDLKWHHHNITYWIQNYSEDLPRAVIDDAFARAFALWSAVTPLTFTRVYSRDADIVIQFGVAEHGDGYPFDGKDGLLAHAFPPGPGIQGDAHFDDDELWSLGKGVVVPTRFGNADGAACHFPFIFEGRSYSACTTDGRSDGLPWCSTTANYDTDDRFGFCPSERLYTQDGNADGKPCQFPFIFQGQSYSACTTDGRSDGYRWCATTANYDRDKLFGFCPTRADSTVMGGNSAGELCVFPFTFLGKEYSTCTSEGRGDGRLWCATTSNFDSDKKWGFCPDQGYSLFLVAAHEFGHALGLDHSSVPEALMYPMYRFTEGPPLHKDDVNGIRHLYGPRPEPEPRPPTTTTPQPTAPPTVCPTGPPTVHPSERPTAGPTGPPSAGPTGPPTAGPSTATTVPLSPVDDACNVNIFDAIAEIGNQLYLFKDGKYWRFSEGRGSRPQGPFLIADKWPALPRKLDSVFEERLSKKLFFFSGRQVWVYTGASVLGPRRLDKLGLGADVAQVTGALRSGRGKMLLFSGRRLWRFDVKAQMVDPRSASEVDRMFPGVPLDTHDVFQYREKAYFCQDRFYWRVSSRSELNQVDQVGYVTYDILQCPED
# Procedure, shortened: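 Screening concentration 25 uM, duplicate wells, then dose series for confirmation. Cell-free enzymatic reaction measured by fluorescence intensity 1 h post-dosing; decreased signal versus DMSO taken as activity.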
# [4] = biological target: human Phosphodiesterase 4A1 (PDE4A1), PDE4A (gene 5141) (UniProt P27815); assay: NVS_ENZ_hPDE4A1: NovaScreen (NVS) Enzymatic Assay for human Phosphodiesterase 4A1 (PDE4A1) (AID 2283191)
# Chain of human Phosphodiesterase 4A1 (PDE4A1), PDE4A (gene 5141) (P27815 whole entry, looked up): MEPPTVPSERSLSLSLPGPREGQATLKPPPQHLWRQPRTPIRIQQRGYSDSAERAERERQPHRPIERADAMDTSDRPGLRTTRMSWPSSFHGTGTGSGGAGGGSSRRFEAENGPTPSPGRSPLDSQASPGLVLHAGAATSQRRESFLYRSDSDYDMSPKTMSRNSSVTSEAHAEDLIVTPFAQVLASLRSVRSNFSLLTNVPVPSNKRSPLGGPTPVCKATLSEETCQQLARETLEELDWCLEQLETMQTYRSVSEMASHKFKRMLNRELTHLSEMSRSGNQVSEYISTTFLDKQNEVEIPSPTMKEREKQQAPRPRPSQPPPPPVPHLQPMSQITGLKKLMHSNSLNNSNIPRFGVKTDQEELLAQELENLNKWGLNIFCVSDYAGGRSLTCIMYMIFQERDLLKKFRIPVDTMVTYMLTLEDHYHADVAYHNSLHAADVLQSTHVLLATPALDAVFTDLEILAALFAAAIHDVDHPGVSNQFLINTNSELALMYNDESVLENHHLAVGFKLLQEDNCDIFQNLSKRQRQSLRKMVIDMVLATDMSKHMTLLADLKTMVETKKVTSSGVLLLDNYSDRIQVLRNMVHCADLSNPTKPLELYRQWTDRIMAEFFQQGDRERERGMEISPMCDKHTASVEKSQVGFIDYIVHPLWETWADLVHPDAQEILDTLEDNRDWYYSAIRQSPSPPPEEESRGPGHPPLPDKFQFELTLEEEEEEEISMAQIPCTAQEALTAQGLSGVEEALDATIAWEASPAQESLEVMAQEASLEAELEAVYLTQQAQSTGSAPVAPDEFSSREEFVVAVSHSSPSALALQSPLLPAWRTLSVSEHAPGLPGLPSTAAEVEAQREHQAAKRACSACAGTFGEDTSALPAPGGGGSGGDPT
# Procedure, shortened: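 Cell-free recombinant human PDE4A1 with fluorescent substrate; product separated by electrophoretic mobility shift, 1 h. Screened at 25 uM, then up to 50 uM in concentration-response; loss of signal fitted against DMSO.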
# [5] = biological target: human Phosphoinositide 3-kinase alpha (PI3Ka), PIK3CA (gene 5290) (UniProt P42336); assay: NVS_ENZ_hPI3Ka: NovaScreen (NVS) Enzymatic Assay for human Phosphoinositide 3-kinase alpha (PI3Ka) (AID 2283196)
# Procedure, shortened: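 Duplicate single-point screen (25 uM), then singleton dose-response (max 50 uM) for compounds meeting the threshold. Cell-free kinase reaction, 1 h; fluorescent mobility-shift readout.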
# [6] = biological target: Collagenase 3 (Homo sapiens) (UniProt P45452); assay: NVS_ENZ_hMMP13: NovaScreen (NVS) Enzymatic Assay for human Matrix Metalloproteinase-13 (MMP13) (AID 2283182)
# Procedure, shortened: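 Recombinant MMP13 cleaving fluorescent substrate, cell-free, measured 1 h after dosing. Primary duplicate screen at 25 uM; actives tested in concentration-response up to 50 uM; loss of signal relative to DMSO.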
# [7] = biological target: Glycogen synthase kinase-3 beta (Homo sapiens) (UniProt P49841); assay: NVS_ENZ_hGSK3b: NovaScreen (NVS) Enzymatic Assay for human Glycogen Synthase Kinase-3 beta (GSK3b) (AID 2283165)
# Procedure, shortened: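 Recombinant enzyme with specific fluorescent substrate, 1 h, product separated by electrophoretic mobility shift. Primary duplicate screen at 25 uM; actives (e.g. 30% inhibition) followed in singleton concentration-response to 50 uM. Signal loss fitted versus DMSO.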
# [8] = biological target: human MAP Kinase-Activated Protein Kinase 2 (MAPKAPK2), MAPKAPK2 (gene 9261) (UniProt P49137); assay: NVS_ENZ_hMAPKAPK2: NovaScreen (NVS) Enzymatic Assay for human MAP Kinase-Activated Protein Kinase 2 (MAPKAPK2) (AID 2283178)
# Chain of human MAP Kinase-Activated Protein Kinase 2 (MAPKAPK2), MAPKAPK2 (gene 9261) (P49137 whole entry, looked up): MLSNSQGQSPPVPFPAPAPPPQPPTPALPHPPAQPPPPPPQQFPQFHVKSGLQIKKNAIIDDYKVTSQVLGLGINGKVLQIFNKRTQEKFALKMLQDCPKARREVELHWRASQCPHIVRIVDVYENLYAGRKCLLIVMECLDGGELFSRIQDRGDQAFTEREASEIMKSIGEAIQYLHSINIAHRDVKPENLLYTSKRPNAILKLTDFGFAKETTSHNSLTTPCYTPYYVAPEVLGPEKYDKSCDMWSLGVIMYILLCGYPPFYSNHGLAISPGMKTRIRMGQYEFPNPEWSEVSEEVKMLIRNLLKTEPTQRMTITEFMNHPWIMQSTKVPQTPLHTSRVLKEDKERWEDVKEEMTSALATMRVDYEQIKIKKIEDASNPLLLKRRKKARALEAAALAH
# Procedure, shortened: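 Cell-free recombinant human MAPKAPK2 activity measured by fluorescence with electrophoretic mobility shift separation of substrate and product, 1 hr after dosing. Loss of signal versus DMSO; primary screen at 25 uM, concentration-response up to 50 uM.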
# [9] = biological target: human Phosphodiesterase 5 (PDE5), PDE5A (gene 8654) (UniProt O76074); assay: NVS_ENZ_hPDE5: NovaScreen (NVS) Enzymatic Assay for human Phosphodiesterase 5 (PDE5) (AID 2283194)
# Procedure, shortened: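 Recombinant human PDE5 with specific substrate, read 1 h after dosing by fluorescence with electrophoretic mobility-shift separation of substrate and product. Initial single-concentration duplicate screen at 25 uM, actives followed in concentration series; loss of activity versus DMSO.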
# [10] = biological target: human Matrix Metalloproteinase-7 (MMP7), MMP7 (gene 4316) (UniProt P09237); assay: NVS_ENZ_hMMP7: NovaScreen (NVS) Enzymatic Assay for human Matrix Metalloproteinase-7 (MMP7) (AID 2283183)
# Chain of human Matrix Metalloproteinase-7 (MMP7), MMP7 (gene 4316) (P09237 whole entry, looked up): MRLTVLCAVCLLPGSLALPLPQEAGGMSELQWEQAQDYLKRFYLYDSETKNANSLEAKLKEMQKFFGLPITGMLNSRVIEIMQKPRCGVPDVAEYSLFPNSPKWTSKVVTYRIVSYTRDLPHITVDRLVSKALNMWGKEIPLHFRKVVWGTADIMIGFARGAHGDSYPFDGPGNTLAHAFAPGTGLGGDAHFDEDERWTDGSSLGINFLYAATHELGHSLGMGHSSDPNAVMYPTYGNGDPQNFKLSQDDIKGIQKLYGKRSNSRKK
# Procedure, shortened: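 Cell-free fluorescence enzymatic assay read 1 h after compound addition, activity loss analyzed against DMSO. Primary duplicate testing at 25 uM; compounds meeting threshold rerun in singleton concentration-response up to 50 uM.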
# [11] = biological target: human Janus Kinase 2 (Jak2), JAK2 (gene 3717) (UniProt O60674); assay: NVS_ENZ_hJak2: NovaScreen (NVS) Enzymatic Assay for human Janus Kinase 2 (Jak2) (AID 2283169)
# Procedure, shortened: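 Cell-free recombinant human JAK2 enzyme activity assay, fluorescence/electrophoretic mobility shift read 1 h after dosing. Screened in duplicate at 25 uM, then concentration-response up to 50 uM; activity as signal loss relative to DMSO.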
# [12] = biological target: Mitogen-activated protein kinase 3 (Homo sapiens) (UniProt P27361); assay: NVS_ENZ_hMAPK3: NovaScreen (NVS) Enzymatic Assay for human Mitogen-Activated Protein Kinase 3 (MAPK 3) (AID 2283177)
# Chain of Mitogen-activated protein kinase 3 (Homo sapiens) (P27361 whole entry, looked up): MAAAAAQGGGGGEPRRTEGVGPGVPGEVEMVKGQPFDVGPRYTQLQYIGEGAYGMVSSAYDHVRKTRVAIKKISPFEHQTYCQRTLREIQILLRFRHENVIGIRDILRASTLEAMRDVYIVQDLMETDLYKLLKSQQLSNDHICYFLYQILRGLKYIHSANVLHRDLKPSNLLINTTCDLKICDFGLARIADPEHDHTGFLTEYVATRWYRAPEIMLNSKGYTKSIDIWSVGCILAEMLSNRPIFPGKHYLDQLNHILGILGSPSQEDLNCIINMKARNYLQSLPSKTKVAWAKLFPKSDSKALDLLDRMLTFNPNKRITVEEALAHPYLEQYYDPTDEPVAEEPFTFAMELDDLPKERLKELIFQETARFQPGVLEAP
# Procedure, shortened: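 Cell-free enzymatic assay with recombinant protein and specific substrate; fluorescence and electrophoretic mobility shift read-out 1 h after dosing. Primary screen duplicate at 25 uM; actives then run in concentration-response up to 50 uM, loss of signal versus DMSO.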
# [13] = biological target: human c-Jun N-terminal Kinases (JNK2), MAPK9 (gene 5601) (UniProt P45984); assay: NVS_ENZ_hJNK2: NovaScreen (NVS) Enzymatic Assay for human c-Jun N-terminal Kinases (JNK2) (AID 2283171)
# Chain of human c-Jun N-terminal Kinases (JNK2), MAPK9 (gene 5601) (P45984 whole entry, looked up): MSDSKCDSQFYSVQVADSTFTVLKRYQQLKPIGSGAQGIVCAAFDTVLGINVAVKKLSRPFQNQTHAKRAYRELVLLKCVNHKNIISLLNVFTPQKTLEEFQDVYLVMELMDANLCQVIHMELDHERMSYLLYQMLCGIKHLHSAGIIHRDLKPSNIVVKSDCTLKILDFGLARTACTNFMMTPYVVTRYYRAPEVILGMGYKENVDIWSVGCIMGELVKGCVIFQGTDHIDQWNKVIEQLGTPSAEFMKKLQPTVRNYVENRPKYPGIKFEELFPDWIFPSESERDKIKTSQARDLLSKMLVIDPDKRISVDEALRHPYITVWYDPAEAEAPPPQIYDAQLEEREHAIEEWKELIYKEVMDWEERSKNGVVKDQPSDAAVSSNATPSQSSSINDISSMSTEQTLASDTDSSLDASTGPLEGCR
# Procedure, shortened: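 Cell-free recombinant human JNK2 activity assay; fluorescent substrate and product separated by electrophoretic mobility shift, read 1 h after dosing. Primary duplicate screen at 25 uM; actives run in concentration-response up to 50 uM, relative to DMSO.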
# [14] = biological target: human Mitogen-Activated Protein Kinase 1 (MAPK 1), MAPK1 (gene 5594) (UniProt P28482); assay: NVS_ENZ_hMAPK1: NovaScreen (NVS) Enzymatic Assay for human Mitogen-Activated Protein Kinase 1 (MAPK 1) (AID 2283175)
# Procedure, shortened: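 Cell-free recombinant human MAPK1 enzymatic assay, fluorescence/electrophoretic mobility shift read at 1 h; loss of signal vs DMSO. Primary screen in duplicate at 25 uM; actives (e.g. ≥30% inhibition) run as concentration-response up to 50 uM.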
# [15] = biological target: Histone deacetylase 3 (Homo sapiens) (UniProt O15379); assay: NVS_ENZ_hHDAC3: NovaScreen (NVS) Enzymatic Assay for human Histone Deacetylase 3 (HDAC3) (AID 2283163)
# Procedure, shortened: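 Recombinant human HDAC3 with fluorescent substrate, 1 h after dosing; product separated from substrate by electrophoretic mobility shift and read by fluorescence. Primary screen at 25 uM in duplicate; actives (e.g. ≥30% inhibition) retested in concentration-response up to 50 uM.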
# [16] = biological target: human MET Proto-Oncogene, Receptor Tyrosine Kinase (MET), MET (gene 4233) (UniProt P08581); assay: NVS_ENZ_hMet: NovaScreen (NVS) Enzymatic Assay for human MET Proto-Oncogene, Receptor Tyrosine Kinase (MET) (AID 2283180)
# Procedure, shortened: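 Cell-free MET kinase assay using recombinant protein and fluorescent substrate, with mobility-shift separation; read 1 h after dosing. Primary duplicate at 25 uM; actives in singleton concentration-response to 50 uM maximum. Signal loss versus DMSO.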
# [17] = biological target: human Matrix Metalloproteinase-3 (MMP3), MMP3 (gene 4314) (UniProt P08254); assay: NVS_ENZ_hMMP3: NovaScreen (NVS) Enzymatic Assay for human Matrix Metalloproteinase-3 (MMP3) (AID 2283185)
# Procedure, shortened: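 Cell-free recombinant human MMP3 activity, fluorescence intensity read 1 h after dosing. Primary screen duplicate at 25 uM, actives retested in concentration series; loss of signal vs DMSO baseline.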
# [18] = biological target: human LYN Proto-Oncogene, Src family Tyrosine Kinase (LynA), LYN (gene 4067) (UniProt P07948); assay: NVS_ENZ_hLynA: NovaScreen (NVS) Enzymatic Assay for human LYN Proto-Oncogene, Src family Tyrosine Kinase (LynA) (AID 2283173)
# Procedure, shortened: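 Recombinant kinase with fluorescent substrate; product separated from substrate by electrophoretic mobility shift and read 1 h after dosing. Duplicate screen at 25 uM, then concentration-response up to 50 uM; activity scored as signal loss against DMSO.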
# PPP2CA (gene 5515) = PPP2CA (gene 5515) (UniProt P67775); assay: NVS_ENZ_hPPP2CA: NovaScreen (NVS) Enzymatic Assay for human Protein Phosphatase 2 Aatalytic subunit Alpha (PPP2CA) (AID 2283199)
# Procedure, shortened: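 Recombinant human PPP2CA with fluorescent substrate; product separated from substrate by electrophoretic mobility shift, read 1.33 h after dosing. Duplicate single-point at 25 uM, then singleton concentration-response up to 50 uM; loss of signal versus DMSO.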
# [19] = biological target: Protein deacetylase HDAC6 (Homo sapiens) (UniProt Q9UBN7); assay: NVS_ENZ_hHDAC6: NovaScreen (NVS) Enzymatic Assay for human Histone Deacetylase 6 (HDAC6) (AID 2283164)
# Chain of Protein deacetylase HDAC6 (Homo sapiens) (Q9UBN7 whole entry, looked up): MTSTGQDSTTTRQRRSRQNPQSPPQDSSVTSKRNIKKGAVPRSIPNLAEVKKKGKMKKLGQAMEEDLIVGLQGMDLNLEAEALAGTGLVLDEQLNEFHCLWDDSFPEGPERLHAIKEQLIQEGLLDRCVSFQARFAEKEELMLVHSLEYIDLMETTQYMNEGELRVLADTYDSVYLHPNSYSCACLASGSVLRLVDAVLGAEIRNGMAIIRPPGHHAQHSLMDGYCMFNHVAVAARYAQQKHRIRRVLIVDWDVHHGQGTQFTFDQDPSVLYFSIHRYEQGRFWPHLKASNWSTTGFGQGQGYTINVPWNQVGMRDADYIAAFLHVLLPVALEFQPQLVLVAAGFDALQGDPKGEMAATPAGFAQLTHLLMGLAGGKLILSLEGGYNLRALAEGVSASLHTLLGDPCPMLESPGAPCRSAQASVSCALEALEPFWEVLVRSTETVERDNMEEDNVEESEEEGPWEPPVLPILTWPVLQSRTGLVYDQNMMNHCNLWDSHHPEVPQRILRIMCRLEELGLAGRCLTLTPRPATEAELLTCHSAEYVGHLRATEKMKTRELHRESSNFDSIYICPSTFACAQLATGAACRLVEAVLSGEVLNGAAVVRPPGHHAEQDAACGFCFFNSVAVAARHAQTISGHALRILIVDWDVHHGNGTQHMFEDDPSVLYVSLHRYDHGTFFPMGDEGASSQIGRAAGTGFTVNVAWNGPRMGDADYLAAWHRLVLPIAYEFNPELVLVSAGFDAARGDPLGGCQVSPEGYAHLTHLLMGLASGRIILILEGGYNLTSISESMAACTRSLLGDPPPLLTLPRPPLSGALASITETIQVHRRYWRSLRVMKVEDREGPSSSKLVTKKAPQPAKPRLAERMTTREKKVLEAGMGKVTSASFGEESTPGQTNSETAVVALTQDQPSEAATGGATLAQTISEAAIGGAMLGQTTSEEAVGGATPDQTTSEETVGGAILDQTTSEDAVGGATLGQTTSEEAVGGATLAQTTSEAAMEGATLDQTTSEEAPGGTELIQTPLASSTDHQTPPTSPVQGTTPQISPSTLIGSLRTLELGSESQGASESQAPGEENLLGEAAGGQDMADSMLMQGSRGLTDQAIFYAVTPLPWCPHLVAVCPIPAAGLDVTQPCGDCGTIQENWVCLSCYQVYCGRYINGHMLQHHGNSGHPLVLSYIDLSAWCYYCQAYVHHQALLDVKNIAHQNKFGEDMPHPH
# Procedure, shortened: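 Recombinant human HDAC6 with fluorescent substrate, 1 h; product separated from substrate by electrophoretic mobility shift. Primary screen in duplicate at 25 uM; actives retested singly in concentration-response up to 50 uM, fitted relative to DMSO.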
compound,measurement,setting,value
COC(=O)N(C(=O)N1CO[C@@]2(C(=O)OC)Cc3cc(Cl)ccc3C2=N1)c1ccc(OC(F)(F)F)cc1,AC50,[1],9.53 µM (active)
same,outcome,[2],inactive
COC(=O)NC(=S)Nc1ccccc1NC(=S)NC(=O)OC,outcome,[3],inactive
same,outcome,[4],inactive
O=C(O)c1c(Cl)ccc2cc(Cl)cnc12,outcome,[5],inactive
CC1(C)C(C=C(Cl)Cl)C1C(=O)OC(C#N)c1cccc(Oc2ccccc2)c1 (stereo unspecified),AC50,[6],11.8 µM (active)
same,AC50,[1],4.96 µM (active)
same,AC50,[3],13.4 µM (active)
Cc1cnc(C2=NC(C)(C(C)C)C(=O)N2)c(C(=O)O)c1 (stereo unspecified),outcome,[7],inactive
same,outcome,[8],inactive
same,outcome,[9],inactive
CC(C)=CC1C(C(=O)OCc2coc(Cc3ccccc3)c2)C1(C)C (stereo unspecified),AC50,[10],6.48 µM (active)
same,outcome,[1],inactive
Nc1cnn(-c2ccccc2)c(=O)c1Cl,outcome,[11],inactive
CCCN(CC)CC1COC2(CCC(C(C)(C)C)CC2)O1 (stereo unspecified),outcome,[12],inactive
CCNP(=S)(OC)O/C(C)=C/C(=O)OC(C)C (stereo unspecified),outcome,[12],inactive
same,AC50,[4],19.5 µM (active)
CCN(CC)C(=O)C(C)Oc1cccc2ccccc12 (stereo unspecified),outcome,[3],inactive
CC(C)(C)C(=O)C(Oc1ccc(Cl)cc1)n1cncn1 (stereo unspecified),outcome,[12],inactive
CN=C=S,outcome,[6],inactive
Cn1c(-c2ccccc2)cc(-c2ccccc2)[n+]1C,outcome,[2],inactive
COC(=O)NS(=O)(=O)c1ccc(N)cc1,outcome,[13],inactive
same,outcome,[12],inactive
Nc1c(Cl)c(Cl)nc(C(=O)O)c1Cl,outcome,[13],inactive
CC(C)C1(C)N=C(c2ncccc2C(=O)O)NC1=O (stereo unspecified),outcome,[14],inactive
CCN(CC)c1nc(C)cc(OP(=S)(OC)OC)n1,outcome,[10],inactive
same,outcome,[3],inactive
same,AC50,[4],25 µM (active)
CC(C)Nc1nc(Cl)nc(NC(C)C)n1,AC50,[4],1 µM (active)
same,outcome,[9],inactive
Clc1nc(Cl)nc(Nc2ccccc2Cl)n1,outcome,[15],inactive
same,outcome,[7],inactive
same,outcome,[12],inactive
same,outcome,[8],inactive
same,outcome,[6],inactive
same,AC50,[10],7.57 µM (active)
CCOC(=O)C(C)OC(=O)c1cc(Oc2ccc(C(F)(F)F)cc2Cl)ccc1[N+](=O)[O-] (stereo unspecified),AC50,[6],15.3 µM (active)
same,outcome,[1],inactive
Cc1nc(N(C)C)nc(OC(=O)N(C)C)c1C,outcome,[9],inactive
CN/C(=N\[N+](=O)[O-])NCc1cnc(Cl)s1,AC50,[16],22.2 µM (active)
COC(=O)c1c(C(F)F)nc(C(F)(F)F)c(C2=NCCS2)c1CC(C)C,outcome,[10],inactive
same,outcome,[17],inactive
CCCC(=NOCC)C1=C(O)CC(CC(C)SCC)CC1=O (stereo unspecified),AC50,[14],14.1 µM (active)
same,outcome,[8],inactive
N#Cc1c[nH]cc1-c1cccc2c1OC(F)(F)O2,outcome,[18],inactive
N#CN=C1SCCN1Cc1ccc(Cl)nc1,outcome,[10],inactive
same,outcome,PPP2CA (gene 5515),inactive
Cc1c(COC(=O)[C@@H]2[C@H](/C=C(\Cl)C(F)(F)F)C2(C)C)cccc1-c1ccccc1,outcome,[6],inactive
CCOP(=O)(OCC)Oc1nc(Cl)c(Cl)cc1Cl,AC50,[4],25 µM (active)
same,outcome,[9],inactive
O=C1C2CC=CCC2C(=O)N1SC(Cl)(Cl)Cl (stereo unspecified),AC50,[15],7.99 µM (active)
same,AC50,[19],16.7 µM (active)
same,outcome,[13],inactive
N#Cc1c(Cl)cccc1Cl,outcome,[12],inactive
CS(=O)(=O)c1ccc(C(=O)C2C(=O)CCCC2=O)c([N+](=O)[O-])c1,AC50,[1],1.59 µM (active)
CCC(C)n1c(=O)[nH]c(C)c(Br)c1=O (stereo unspecified),AC50,[4],25 µM (active)
COP(=S)(OC)SCn1nnc2ccccc2c1=O,outcome,[19],inactive
same,outcome,[12],inactive
same,outcome,[3],inactive
same,AC50,[9],4.85 µM (active)
COP(=S)(OC)Oc1ccc([N+](=O)[O-])c(C)c1,outcome,[4],inactive
